Screening data from PubChem.
Shown are actives, neighbours in structure and some others; about 2.6% of the full set was active somewhere.
A3A deaminase: inhibitors of human APOBEC3A DNA deaminase; P31941; 330,000 compounds, 0.41% hits; recombinant A3A, FAM/TAMRA ssDNA deamination fluorescence; inhibition, % at 20 µM; AID 493011;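 active = at least 40% inhibition at 20 µM here, with at most 30% in a related deaminase screen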;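 also: plate controls were A3A with DMSO for no effect and wells lacking A3A enzyme for full effect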
Target sequence (P31941 whole entry, looked up): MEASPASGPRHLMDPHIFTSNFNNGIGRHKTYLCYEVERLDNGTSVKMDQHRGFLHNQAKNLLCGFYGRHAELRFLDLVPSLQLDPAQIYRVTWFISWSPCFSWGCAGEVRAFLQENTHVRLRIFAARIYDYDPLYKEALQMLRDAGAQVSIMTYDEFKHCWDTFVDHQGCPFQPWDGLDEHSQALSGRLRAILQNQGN
PABP1 MLLE inh: blocks PAM2 peptide binding to the PABP1 MLLE domain. inhibition, % at 20 µM. GST-MLLE / FITC-PAM2 fluorescence polarization. 360,000 compounds, 0.36% hits; in the data active = inhibition above about 35%, passing the limit was not always enough;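 also: plate controls were DMSO wells with GST-MLLE for no effect and wells lacking GST-MLLE protein for full effect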
eIF4H inh: inhibitors of RNA binding by human eIF4H | Q15056 | eIF4H fluorescence polarization binding assay | inhibition, % at 35 µM | 290,000 compounds, 0.94% hits;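 also: calls also rest on retests at 20 µM and on dose response follow-up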
PHOSPHO1 block: blocks human PHOSPHO1 phosphatase activity; Q8TCT1; recombinant PHOSPHO1, absorbance phosphatase assay; inhibition, % at 13.3 µM; 290,000 compounds, 1.1% hits; in the data active = inhibition above about 60%
PABP FP inh: PABP-poly(A) binding inhibition; calls only at 35 µM; 290,000 compounds, 1% hits; PABP-poly(A) RNA binding, fluorescence polarization;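 also: calls also rest on retests at 20 µM and on dose response follow-up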
APOBEC3G inh: blocks human APOBEC3G single-stranded DNA deamination; 330,000 compounds, 0.28% hits; recombinant A3G, ssDNA deamination FAM/TAMRA fluorescence; Q9HC16; inhibition, % at 20 µM;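 active = inhibition of at least 40% at 20 µM, with no more than 30% in the related APOBEC3A deaminase screen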;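 also: plate controls were DMSO wells with A3G for no effect and wells lacking A3G enzyme for full effect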
Target sequence (Q9HC16 whole entry, looked up): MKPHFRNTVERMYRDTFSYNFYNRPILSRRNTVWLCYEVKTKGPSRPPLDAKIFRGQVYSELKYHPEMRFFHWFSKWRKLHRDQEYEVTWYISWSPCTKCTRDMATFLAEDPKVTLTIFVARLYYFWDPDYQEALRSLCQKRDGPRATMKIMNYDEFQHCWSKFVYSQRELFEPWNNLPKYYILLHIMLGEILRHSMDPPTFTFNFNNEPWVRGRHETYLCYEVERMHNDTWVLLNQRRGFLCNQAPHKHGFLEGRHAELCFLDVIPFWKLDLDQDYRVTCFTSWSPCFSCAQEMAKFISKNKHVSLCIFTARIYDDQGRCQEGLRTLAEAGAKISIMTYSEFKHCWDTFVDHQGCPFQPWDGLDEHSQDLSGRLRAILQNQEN
A3A conf: confirmation of human APOBEC3A DNA deaminase inhibitors | shares compounds with A3A deaminase | recombinant A3A, ssDNA deaminase UDG fluorescence assay | inhibition, % at 20 µM | 1,400 compounds, 63% hits;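 active = inhibition reaching a set limit, 80% of the first screen's cutoff, at 20 µM in any replicate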;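 also: plate controls were DMSO wells with A3A for no effect and wells lacking A3A enzyme for full effect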
UDG A3A counter: counter-screen for APOBEC3A inhibitors: UDG | shares compounds with A3A deaminase | UDG counterscreen, FAM/TAMRA uracil oligo fluorescence | inhibition, % at 20 µM | 1,000 tested, under 10 active | AID 504714
Active calls of the source: *; i = inactive; . = not tested or not shown; + = active, no number. Unless noted, no rule for the calls is given here.

SMILES	A3A deaminase	PABP1 MLLE inh	eIF4H inh	PHOSPHO1 block	PABP FP inh	APOBEC3G inh	A3A conf	UDG A3A counter
O=C(CCCN1C(=O)S/C(=C\c2ccccc2)C1=O)NNC(=O)c1ccccc1O	-3	-19	1	18	i	-9	.	.
CCCOc1cccc(C(=O)NC(=S)Nc2ccccc2)c1	-6	17	3	1	i	-8	.	.
Cc1ccc(CNC(=O)c2ccc(Cl)cc2[N+](=O)[O-])cc1	-3	5	1	12	i	-6	.	.
CCCc1nc2sc3c(SCC(=O)NCc4ccco4)ncnc3c2c2c1CCC2	54*	10	78*	-4	+	26	42*	-3
COc1ccc2nc(NC(=O)c3ccc(-c4cccc([N+](=O)[O-])c4)o3)sc2c1	53*	.	0	-6	i	14	32*	.
CN1/C(=C\C=[N+](C)c2ccccc2)C(C)(C)c2ccccc21	56*	-82	0	-50	i	13	77*	-33
CS/C(N)=N/N=C/c1c(O)ccc2ccccc12	58*	-87	11	68*	i	23	27	.
CCOC(=O)c1[nH]c2ccc(OC)cc2c1NC(=O)CCN1CCC(C)CC1	49*	.	-4	71*	i	14	22	.
CCCCn1c(N)c(N(CC(C)C)C(=O)COC(=O)c2ccccc2NCCO)c(=O)[nH]c1=O	41*	-80	.	.	.	8	17	.
O=[N+]([O-])c1ccc2nc(N3CCCC3)sc2c1	45*	-87	34	20	+	18	55*	-1
CC(C)COC(=O)N1CC(O)CC1C(=O)Nc1ccc2c(c1)OCO2 (centres undefined)	53*	-121	.	.	.	23	81*	-1
CC(C)[C@H](N)c1nnc(SCc2ccc(Cl)cc2)o1	-5	-19	-1	6	i	-7	.	.
Cc1cc(=O)oc2cc(NC(=O)COc3ccccc3[N+](=O)[O-])ccc12	7	-23	.	.	.	-12	.	.
CCOC(=O)Nc1ccc(NC(=O)c2ccccc2F)cc1	-3	15	4	42	i	-4	.	.
COc1ccc(N(CC(=O)N2CCCCCC2)S(=O)(=O)c2ccccc2[N+](=O)[O-])c(OC)c1	50*	-137	.	22	.	17	62*	-2
N#CC1=C(N)Oc2cc3ccccc3cc2C1c1cccnc1 (centres undefined)	-2	-3	14	-7	i	2	.	.
COc1ccc(/C=N/NC(=O)C(C)Sc2ccccn2)cc1[N+](=O)[O-] (centres undefined)	49*	-117	-7	13	i	11	65*	12
Cc1cc(/C=C(/C#N)c2nc3ccccc3[nH]2)c(C)n1-c1ccccc1C(=O)O	29	-66	45	11	i	13	.	.
Cc1ccc2c(c1)S/C(=C/c1ccc[n+](CCO)c1)N2C	56*	-154	-2	2	i	15	88*	2
Cc1ccc(OCC(=O)Nc2nnc(S(=O)(=O)N3CCC(C)CC3)s2)cc1	43*	-28	63*	15	i	21	20	.
O=[N+]([O-])c1cc2no[n+]([O-])c2cc1N1CCCCC1	.	-36	.	.	.	.	.	.
COc1ccc2sc(C)[n+](C)c2c1	25	-61	-7	-19	i	15	.	.
CCOC(=O)C1(C)/C(=N/Nc2ccccc2OC)C(=O)C(=O)N1c1ccccc1 (centres undefined)	-1	10	-7	2	i	15	.	.
O=C(c1cccnc1)N1CCN(c2ccc(Cl)cc2)CC1	48*	6	-4	-1	i	-6	-4	-2
O=C(O)c1cccc(-n2cccc2/C=C2\NC(=O)N(Cc3ccc(F)cc3)C2=O)c1	87*	5	82	34	+	29	74*	-2
SMILES	A3A deaminase	PABP1 MLLE inh	eIF4H inh	PHOSPHO1 block	PABP FP inh	APOBEC3G inh	A3A conf	UDG A3A counter
COc1ccc2c(c1)CCc1sc(NC(=O)c3ccc(C)cc3)nc1-2	50*	-62	0	-47	i	5	26	.
C[n+]1ccccc1/C=C/c1cc(Br)ccc1O	50*	-60	6	-18	i	15	26*	-3
Cc1cc2cc(CN(CCN3CCOCC3)C(=O)Nc3ccccc3F)c(=O)[nH]c2cc1C	1	-6	-11	6	i	1	.	.
CN(CCOC(=O)c1ccco1)Cc1ccccc1	0	-14	7	-3	i	-3	.	.
NC(=O)NCCc1ccccc1	-4	18	-10	4	i	-8	.	.
CCC[N+]1(CC#CC2(O)CCCCC2)CCOCC1	74*	-114	6	2	i	16	82*	3
O=C1CC(O)(C(F)(F)F)Oc2c1ccc1ccccc21 (centres undefined)	0	8	8	-8	i	-5	.	.
C[n+]1cccc(C(=O)N/N=C/c2ccc3c(c2)OCO3)c1	75*	-138	-8	16	i	18	69*	-1
O=C(Nc1nnc(C2=COCCO2)o1)c1cccc([N+](=O)[O-])c1	1	-7	-5	8	i	-2	.	.
C[n+]1cccc(/C=N/NC(=O)CC23CC4CC(CC(C4)C2)C3)c1	45*	-106	.	-10	.	16	67*	0
Cc1ccc(C(OCC(C)(C)C[N+](C)(C)C)c2ccccc2)cc1 (centres undefined)	65*	-150	-2	-5	i	26	76*	-1
CN1CCN(C(=O)C2CCCN(S(=O)(=O)c3ccc(Br)cc3)C2)CC1 (centres undefined)	1	-11	0	27	i	1	.	.
O=C(C[C@H]1C/C=C\C[C@@H](Cc2ccc(F)cc2)C(=O)O[C@H](c2ccccc2)CNC1=O)NCCO	0	2	.	.	.	-7	.	.
CCC(=O)Oc1ccc(C(=O)Nc2cccc(C(=O)c3ccccc3)c2)cc1	45*	-9	-3	-20	i	-3	-6	1
COC(=O)N/N=C(C)\C=C\c1ccco1	49*	9	29	-12	i	0	2	.
CN(C)c1cc(Nc2ccc(O)cc2)c([N+](=O)[O-])c2nonc12	0	0	-11	-6	i	6	.	.
CCN1/C(=C\C(C)=O)Sc2ccc(OC)cc21	58*	-125	-11	61*	i	16	67*	2
O=C(CSc1ncn(-c2ccccc2)n1)Nc1nc2ccccc2s1	4	31	-9	5	i	-6	.	.
CC(=O)Oc1ccc(/C=N/NC(=O)C2CCCN2S(=O)(=O)c2ccc(Cl)cc2)cc1 (centres undefined)	61*	-111	1	73*	i	16	71*	-4
